Data reported in article PMC4336329 (PLoS ONE, 2015).
Out of some 310,000 compounds screened, about 14,000 (4.5%) showed an effect of 50% or more. Effects have a minus sign here. The sample as a whole holds a higher share of strong results than the screen did.

Target: human ether-à-go-go-related gene (hERG) potassium channel (human, UniProt Q12809)
Assay: primary screen, population patch clamp on CHO cells stably expressing hERG; higher = less effect of the substance
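Further: peak tail current of the secondary pulse compared with the same well before compound.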

Sequence of human ether-à-go-go-related gene (hERG) potassium channel (Q12809 whole entry, looked up): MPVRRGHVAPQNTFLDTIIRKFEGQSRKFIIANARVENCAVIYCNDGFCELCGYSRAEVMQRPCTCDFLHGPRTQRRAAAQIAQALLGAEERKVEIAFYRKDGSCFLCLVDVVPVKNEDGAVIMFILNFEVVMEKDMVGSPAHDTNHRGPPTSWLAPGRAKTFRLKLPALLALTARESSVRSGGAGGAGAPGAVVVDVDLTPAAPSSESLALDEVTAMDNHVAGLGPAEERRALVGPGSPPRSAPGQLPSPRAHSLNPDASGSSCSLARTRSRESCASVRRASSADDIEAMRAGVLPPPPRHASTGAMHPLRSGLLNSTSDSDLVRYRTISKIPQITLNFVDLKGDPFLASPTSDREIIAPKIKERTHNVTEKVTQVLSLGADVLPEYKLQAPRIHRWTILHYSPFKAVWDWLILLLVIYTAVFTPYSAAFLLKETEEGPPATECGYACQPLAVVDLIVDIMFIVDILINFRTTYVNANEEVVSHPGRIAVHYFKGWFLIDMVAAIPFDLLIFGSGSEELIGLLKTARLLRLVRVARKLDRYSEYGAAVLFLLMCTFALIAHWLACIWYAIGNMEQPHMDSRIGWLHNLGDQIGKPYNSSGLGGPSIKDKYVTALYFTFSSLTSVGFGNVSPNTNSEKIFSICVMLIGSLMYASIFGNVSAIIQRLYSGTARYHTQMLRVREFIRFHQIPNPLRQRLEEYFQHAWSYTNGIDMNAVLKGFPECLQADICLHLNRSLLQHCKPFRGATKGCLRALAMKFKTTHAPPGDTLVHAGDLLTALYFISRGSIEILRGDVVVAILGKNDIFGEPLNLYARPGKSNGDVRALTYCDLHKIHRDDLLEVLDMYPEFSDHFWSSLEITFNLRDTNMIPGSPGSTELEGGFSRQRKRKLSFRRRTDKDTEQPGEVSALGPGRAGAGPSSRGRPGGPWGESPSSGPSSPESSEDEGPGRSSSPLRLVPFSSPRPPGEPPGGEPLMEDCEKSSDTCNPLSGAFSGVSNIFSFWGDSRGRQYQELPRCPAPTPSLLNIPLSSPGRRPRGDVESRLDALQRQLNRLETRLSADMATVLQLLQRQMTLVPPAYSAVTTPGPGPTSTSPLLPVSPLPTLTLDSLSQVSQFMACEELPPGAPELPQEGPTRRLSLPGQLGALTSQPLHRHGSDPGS

Row | SMILES | hERG current change (%, negative = inhibition) at 10uM
1 | COc1ccc(CCN2C(=O)CSC2c2cccc([N+](=O)[O-])c2)cc1OC (centres unmarked) | -3.39%
2 | O=C(N/N=C/c1ccncc1)c1cccc(NC(=O)c2ccccc2Cl)c1 | -2.33%
3 | CCOC(=O)C1(Cc2ccccc2C)CCCN(C(=O)CCc2c(C)noc2C)C1 (centres unmarked) | -29.3%
4 | CCn1c(SCC(=O)Nc2ccc(N3CCOCC3)cc2)nnc1-c1ccc(OC)cc1 | -14.8%
5 | COc1ccc(CCC(=O)Nc2cc(S(=O)(=O)N3CCOCC3)ccc2OC(C)C)cc1 | -34.8%
6 | CCc1ccc2[nH]c(=O)c(CN(CCCN3CCOCC3)C(=O)Nc3cccc(Cl)c3)cc2c1 | -54.1%
7 | Clc1cccc(Cl)c1OCCOCCNCc1ccccc1.O=C(O)C(=O)O | -31.2%
8 | CCC1=NN2C(=N)/C(=C/c3cc(C)n(-c4ccccc4)c3C)C(=O)N=C2S1 | 16.2%
9 | COc1ccc(S(=O)(=O)N2CCCCCC2)cc1NC(=O)c1ccccc1 | 10.5%
10 | NC(=O)c1cc(-c2csc(-c3cccnc3)n2)ccc1O | 5.27%
11 | CCN(Cc1ccccc1)C1CCN(Cc2ccccc2)CC1 | -14.9%
12 | O/N=C1\CCCc2c1nc(-c1ccccc1F)n2O | 26.1%
13 | CCOc1ccc(NC(=O)CSc2nnc(C3CC3)n2C2CC2)cc1 | -15.7%
14 | Cc1cn(C)c(=O)n(C)c1=O | 4.46%
15 | COc1cccc(NC(=O)COc2cccc(-n3cnnn3)c2)c1 | -50.8%
16 | Cc1ccc(S(=O)(=O)N(CC(=O)N2CCC(C)CC2)c2cccc(C)c2)cc1 | -55.1%
17 | Cc1c2ccccc2nc2ccccc12 | -1.84%
18 | CCOc1ccc(S(=O)(=O)N2CCOCC2)cc1NC(=O)CN1C(=O)NC2(CCCC2)C1=O | 5.87%
19 | C=CCn1sc(N)c(C(=O)OCC)c1=S | 0.673%
20 | COc1ccccc1/C=C(/C#N)C(=O)O | 18.5%
21 | O=C(c1ccco1)N1CCN(c2ncnc3scc(-c4cccs4)c23)CC1 | -63.9%
22 | COc1ccc(CNCCc2ccc3c(c2)OCO3)cc1Br.O=C(O)C(=O)O | -50.5%

Row | SMILES | hERG current change (%, negative = inhibition) at 10uM
23 | O=C(COC(=O)C1(c2ccccc2F)CCCC1)NCc1ccc2c(c1)OCO2 | -6.33%
24 | O=C(CSc1nc2[nH]ncc2c(=O)n1-c1ccc(Cl)c(Cl)c1)NCc1ccccc1Cl | -11.4%
25 | O=S(=O)(c1cccc(Cl)c1)N1CCC(c2nc3ccccc3[nH]2)CC1 | 2.21%
26 | CCc1cc(CNC(=O)CC2C(=O)NCCN2Cc2ccccc2C(F)(F)F)on1 (centres unmarked) | 10%
27 | O=[N+]([O-])c1ccc(N2CCN(c3ccccc3)CC2)nc1 | 4.96%
28 | O=C(C1CCN(S(=O)(=O)c2cccc3cccnc23)CC1)N1CCN(C2CCCCC2)CC1 | -0.647%
29 | CN1CCc2c(c3ccccc3n2Cc2ccccc2)C1.Cl | -71.2%
30 | CC(=O)c1cc2c(cc1N(C(=O)Cn1nnc3ccccc31)C(C(=O)NCCC(C)C)c1cccnc1)OCO2 (centres unmarked) | 8.92%
31 | COc1cc(NC(=O)c2ccc(-c3ccc(Br)cc3)o2)ccc1NC(=O)C(C)C | -26.1%
32 | O=C(CCc1nc2ccccc2c(=O)[nH]1)Nc1nnc(SCc2ccc(F)cc2)s1 | 7.47%
33 | CCCCNc1c(-c2ccc(OC)c(SC3CCCCC3)c2)nc2cc(C)ccn12.O=C(O)C(F)(F)F | 12.6%
34 | CCOc1ccc(NC(=O)CN(C)C(=O)CCCc2c[nH]c3ccccc23)cc1OCC | -3.25%
35 | Cc1ccc(CN2CCN(/N=C/c3ccc(O)c(O)c3)CC2)cc1 | -21.7%
36 | COCCNC(=O)C1CCC(CNS(=O)(=O)c2c(C)cc(C)cc2C)CC1 (centres unmarked) | 7.72%
37 | COP(=O)(OC)c1nc(-c2ccc(C)cc2)oc1N1CCCCC1 | -10.2%
38 | CCN(CC)C(=O)Cn1cc(S(=O)(=O)CC(=O)NCc2ccccc2)c2ccccc21 | -11.6%
39 | Nc1c(C(=O)Nc2ccc3c(c2)OCCO3)nnn1Cc1cccc(F)c1 | -4.88%
40 | c1cc2c(cc1Oc1nc(N3CCOCC3)nc(N3CCOCC3)n1)OCO2 | 3.77%
41 | CCCOc1ccc(N2C(=O)CC(NCCc3ccc(S(N)(=O)=O)cc3)C2=O)cc1 (centres unmarked) | -5.4%
42 | Cc1nc2ccc(Cl)cc2c(-c2ccccc2)c1C(=O)N(C)C.Cl | -5.56%
43 | COc1ccc(N2CCN(CCCNC(=O)C3(S(=O)(=O)c4ccc(Cl)cc4)CC3)CC2)cc1 | -61.5%
44 | CC(C)Nc1cc(C(C)(C)C)nc2c(-c3ccccc3)cnn12 | 8.72%

Row | SMILES | hERG current change (%, negative = inhibition) at 10uM
45 | O=C(c1cc(F)ccc1F)C1CCCN(Cc2cccc(Cl)c2)C1 (centres unmarked) | 4.01%
46 | COc1cc2c(cc1OC)/C(=C/c1ccc(Cl)cc1)C(=O)OC2 | -36.4%
47 | CC(C)(C)OC(=O)CNC(=O)c1nc[nH]c1C(=O)N1CCN(C(=O)OC(C)(C)C)CC1 | -15.8%
48 | CCCN(CCC)CC(O)COc1ccc2c(c1)OCO2.Cl (centres unmarked) | -28.8%
49 | O=C(c1ccc2c(c1)OCO2)N1CCN(c2cccc(C(F)(F)F)c2)CC1 | -53.8%
50 | COc1ccc(N2CCN(Cc3nc4c(c(=O)n(C)c(=O)n4C)n3CCc3ccccc3)CC2)cc1 | 13.5%
51 | COCCn1c(SCC(=O)Nc2ccc(S(=O)(=O)N3CCOCC3)cc2)nc2ccccc21 | -58.8%
52 | CN(c1ccccc1)S(=O)(=O)c1cc(C(=O)OCC(=O)N2CCN(C(=O)c3ccco3)CC2)ccc1Cl | -68.3%
53 | CN(C)S(=O)(=O)c1cccc(C(=O)Nc2ccc(S(=O)(=O)N3CCCC3)cc2)c1 | 25.5%
54 | Cc1ccc(-c2nnc(SCC(=O)N(C)C)nc2-c2ccc(C)cc2)cc1 | -67.9%
55 | O=C1NC2=C(CCc3ccccc32)C(c2ccccc2)N1 (centres unmarked) | -20.8%
56 | CC1CCCN(C(=O)CN2CCC(c3nc4ccc(Cl)cc4[nH]3)CC2)C1 (centres unmarked) | -67.8%
57 | CCC(CC)C(=O)NCCc1ccc(OC)cc1 | 17.8%
58 | O=C(COc1ccc(S(=O)(=O)N2CCCC2)cc1)NCc1cccnc1 | -3.42%
59 | Cc1ccc(S(=O)(=O)CC(=O)N2CCCC2)cc1 | -0.506%
60 | CC(C)(C)NS(=O)(=O)c1ccc(CCC(=O)NCc2ccco2)cc1 | 2.7%
61 | C#CCNC(=O)C1=C[C@@H](c2coc3ccccc3c2=O)C[C@@H](OCCCCO)O1 | 1.71%
62 | CCOC(=O)C(=O)Nc1nnc(SCc2ccc(F)cc2)s1 | 1.7%
63 | Cc1ccccc1NC(=S)N(CCN(C)C)C(C)c1cccnc1 (centres unmarked) | -50.1%
64 | COc1cccc(SCC2(O)CCN(C(=O)c3ccc(Cl)cc3)CC2)c1 | -69%
65 | CCOC(=O)C1(CC2CCCCO2)CCN(Cc2nc3ccccc3[nH]2)CC1 (centres unmarked) | -19.5%
66 | COc1ccc(NC(=O)COc2ccccc2F)cc1S(=O)(=O)N1CCCCC1 | 6.02%

Row | SMILES | hERG current change (%, negative = inhibition) at 10uM
67 | COc1cc(C)c(Cl)c(C)c1S(=O)(=O)NC1CC(C)(C)NC(C)(C)C1 | 7.91%
68 | CC(C)n1nc(C(=O)NNC(=O)c2ccncc2)c2ccccc2c1=O | 3.56%
69 | CCN1CCN(C(CNS(=O)(=O)c2ccccc2)c2ccccc2)CC1 (centres unmarked) | -34.8%
70 | CCCCn1c(N)c(N(CCOC)C(=O)CSCC(=O)Nc2cccc(C)c2)c(=O)[nH]c1=O | 11.5%
71 | CCOc1nc(Nc2ccc(OC)cc2)nc(N2CCOCC2)n1 | -4.52%
72 | Cl.c1ccc(CNc2nc(NCc3ccccc3)c3ccccc3n2)cc1 | 2.65%
73 | Cc1nn(CC(=O)N2CCN(C34CC5CC(CC(C5)C3)C4)CC2)c(C)c1[N+](=O)[O-] | -1.7%
74 | c1coc(CNc2c3c(nc4ncnn24)CCC3)c1 | -29.6%
75 | CCOc1ccccc1N1CCN(CC(O)COCc2cccs2)CC1 (centres unmarked) | -32.1%
76 | CCn1c(NCc2cccs2)nc2ccccc21 | -12.2%
77 | Nc1nc(CN2CCCCCC2)nc(Nc2ccc(F)cc2)n1 | -70.8%
78 | Cc1ccc(NS(=O)(=O)c2cccc(C(=O)O)c2)cc1S(=O)(=O)N1CCCCC1 | 3.3%
79 | CC(=O)N1CCc2[nH]c3ccccc3c2C1 | 4.55%
80 | NC(=O)C(c1ccccc1)c1ncc(C(F)(F)F)cc1Cl (centres unmarked) | 4.88%
81 | CN(C)C(/C=C/Nc1ccc(F)cc1)=C(C#N)C#N | -8.47%
82 | CC1(C)CC(=O)C=C(N2CCOCC2)C1 | 15.6%
83 | CSc1cccc(NC(=S)N2CCC(N(C)C3CCCCCC3)CC2)c1 | -62.9%
84 | NS(=O)(=O)c1ccc(Oc2ccc(S(N)(=O)=O)cc2)cc1 | 0.75%
85 | CCOC(=O)c1cccc(NC(=O)CCc2nnc3ccc(N4CCCCC4)nn23)c1 | 7.86%
86 | N/C(=N\OC(=O)COc1ccc2ccccc2c1)c1ccccn1 | -1.39%
